Source: PubChem BioAssay AID1445 (SRMLSC, 2008)
Among all 220,000 compounds or so, about 910 (0.41%) were called active. For the sample, actives were picked, then their nearest neighbours and some compounds at random. Potency and affinity values are given separately. A number with no mark means an inactive call.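 How the source made its calls: active means primary inhibition above the hit cutoff, then over 50% inhibition at one or more dose response concentrations (cut at about 23% in these data, passing the limit was not always enough); inconclusive means conflicting primary data, or primary hits not chosen for dose response; inactive means low primary inhibition, or under 50% at every dose.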

Biological target: Aminopeptidase N (Plasmodium falciparum (isolate 3D7)) (UniProt O96935)
Experiment: P. falciparum M1AAP inhibitors, biochemical, fluorogenic H-Leu-NHMec substrate, 1536-well (AID 1445);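 further: plate controls were DMSO full reaction for no effect and no enzyme background for full effect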
Settings: recombinant M1AAP, H-Leu-NHMec fluorogenic kinetic assay; at 30 µM, stronger effect = higher value unless noted

Sequence of Aminopeptidase N (Plasmodium falciparum (isolate 3D7)) (O96935 whole entry, looked up): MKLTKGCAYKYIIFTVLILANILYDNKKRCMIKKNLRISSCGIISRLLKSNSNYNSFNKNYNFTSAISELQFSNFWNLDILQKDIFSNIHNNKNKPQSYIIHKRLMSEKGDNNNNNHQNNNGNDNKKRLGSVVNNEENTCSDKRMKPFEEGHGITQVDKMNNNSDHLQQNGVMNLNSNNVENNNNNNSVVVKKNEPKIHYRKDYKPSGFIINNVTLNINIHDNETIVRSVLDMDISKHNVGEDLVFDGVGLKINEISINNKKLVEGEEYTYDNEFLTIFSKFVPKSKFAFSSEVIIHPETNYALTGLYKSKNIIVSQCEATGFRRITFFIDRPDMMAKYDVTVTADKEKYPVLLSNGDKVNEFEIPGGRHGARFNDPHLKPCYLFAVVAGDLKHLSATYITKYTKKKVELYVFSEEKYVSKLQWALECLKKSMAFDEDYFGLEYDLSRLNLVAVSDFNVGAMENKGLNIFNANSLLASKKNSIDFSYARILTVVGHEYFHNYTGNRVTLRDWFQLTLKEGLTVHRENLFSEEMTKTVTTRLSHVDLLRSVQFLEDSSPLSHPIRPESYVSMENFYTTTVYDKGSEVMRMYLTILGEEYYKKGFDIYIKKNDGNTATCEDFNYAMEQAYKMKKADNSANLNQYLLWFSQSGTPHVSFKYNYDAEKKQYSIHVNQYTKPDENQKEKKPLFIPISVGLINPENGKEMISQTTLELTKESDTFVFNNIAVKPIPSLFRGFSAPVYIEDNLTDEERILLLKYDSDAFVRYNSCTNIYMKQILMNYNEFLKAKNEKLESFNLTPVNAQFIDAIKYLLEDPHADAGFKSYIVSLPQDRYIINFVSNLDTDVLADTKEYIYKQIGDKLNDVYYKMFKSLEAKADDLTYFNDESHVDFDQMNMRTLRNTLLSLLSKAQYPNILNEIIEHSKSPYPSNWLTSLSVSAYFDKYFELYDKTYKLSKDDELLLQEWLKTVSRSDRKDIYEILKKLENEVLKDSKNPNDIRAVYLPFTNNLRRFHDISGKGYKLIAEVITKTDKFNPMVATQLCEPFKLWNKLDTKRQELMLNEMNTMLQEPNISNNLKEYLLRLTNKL

Structure (SMILES)	inhibition
CCCC(=O)NCc1cc(-c2nn(C)c(=O)c3ccccc23)ccc1C	-1.83%
CCn1c(C)nc2cc(C(=O)NNC(=S)Nc3ccc(Cl)cc3)ccc21	-13.2%
COc1ccc(C2/C(=C(/O)c3ccccc3)C(=O)C(=O)N2CCO)cc1 (stereo not drawn)	2.56%
Cc1c(Cl)cnc(NC(=O)CSc2nncs2)c1Cl	-1.74%
COc1ccccc1C(=O)NNC(=O)c1ccc(Cl)cc1	-4.03%
CN(CC(=O)Nc1ccc(N2CCOCC2)cc1)C(=O)COc1ccccc1F	0.51%
O=C1CC(c2ccco2)CC(O)=C1C=Nc1cc(Cl)cc(Cl)c1 (stereo not drawn)	-0.66%
CCOP(=O)(OCC)c1nc(-c2cccc3ccccc23)oc1NCc1ccc(OC)cc1	16.1%
CC1=CC2=NC(=O)/C(=C\c3cccn3CCOc3cc(C)cc(C)c3)C(=N)N2O1	4.33%
CCOC(=O)C1=C(C)NC2=C(C(=O)CCC2)C1c1ccc(O)c(OCC)c1 (stereo not drawn)	-7%
COC(=O)c1ccccc1NC(=O)Cn1c(-c2nonc2N)nc2ccccc21	0.73%
Cc1ccc(CCNS(=O)(=O)c2cnc[nH]2)cc1	1.38%
Cc1cccc2cc(COC(=O)C(C)(C)C)c(=O)[nH]c12	4.55%
Cc1cc(C(=O)OCn2nnc3ccccc3c2=O)c(C)n1-c1ccccc1	0.48%
Cc1[nH]c(=O)c(C#N)c2c1CSC(C)(C)C2	9.75%
Cc1ccc(NCc2nnc(SCC(=O)Nc3ncc(C)s3)n2CC2CCCO2)c(C)c1 (stereo not drawn)	0.09%
C=CCNC(NC(=O)c1ccccc1)(C(=O)OCC)C(F)(F)F (stereo not drawn)	-7.27%
O=C(CNC(=O)c1ccccc1Br)N/N=C/c1ccc(O)cc1	-0.27%
CCCCn1c(C)csc1=Nc1cccnc1	4.71%
CCc1n[nH]c(=S)n1/N=C/c1ccccc1OCc1ccc(Cl)cc1	3.79%
O=C(CN1C(=O)/C(=C/c2ccccc2)SC1=S)NNC(=O)c1ccccc1O	6.33%

Structure (SMILES)	inhibition
COC(=O)CSC1=C(C#N)C(c2ccccc2)CC(=O)N1 (stereo not drawn)	1.02%
O=C(Cn1nnc(-c2ccccc2)n1)N/N=C/c1cccc([N+](=O)[O-])c1O	7.92%
CCN(CC)NC(=S)Nc1ccccc1	-2.71%
Cc1cccc2cc(CN(Cc3cccs3)S(=O)(=O)c3ccc4c(c3)OCCO4)c(=O)[nH]c12	4.88%
Cc1ccc(S(=O)(=O)c2c(N)n(Cc3ccco3)c3nc4ccccc4nc23)cc1	24.7% (active)
Cc1ccc(NC(=O)Nc2ccc(F)cc2F)c(OC(F)F)c1	-3.74%
O=c1nc2n(c3ccc(Br)cc13)CCS2	1.45%
Cc1ccc(C2=NNC(=O)C(c3c[nH]c4ccccc34)C2)cc1 (stereo not drawn)	1.55%
O=C1CC(N(O)C2CC(=O)N(Cc3ccccc3)C2=O)C(=O)N1Cc1ccccc1 (stereo not drawn)	6.83%
COC(=O)c1cc(O)c(O)c(O)c1	6.36%
COC(=O)c1cc(=O)n(Cc2ccc3c(c2)OCO3)c(=Nc2ccc(F)cc2)s1	15.5%
CCOP(=O)(O)c1cccc(OCCOCCOc2cccc(P(=O)(O)OCC)c2)c1	-1.13%
O=C(NCc1ccco1)c1ccc(Cl)c(S(=O)(=O)N2CCOCC2)c1	0.38%
C=CCNC(=S)Nc1ccc(C(N)=O)cc1	4.91%
O=C(CCN1CCOCC1)Nc1cccc(Br)c1	-4.3%
Clc1cnc(N/N=C/c2cccs2)c(Cl)c1	4.04%
O=C(COC(=O)c1ccncc1)NCCCc1ccccc1	2.54%
NC(=O)CSc1nnc(-c2cccs2)n1Cc1ccco1	8.05%
CN(C)c1ccc(NC(=O)Cn2c(=O)n(Cc3ccccc3)c(=O)c3ccccc32)cc1	10.9%
CCOCCc1nnc(NC(=O)Cc2ccccc2)s1	7.8%
Cn1c(=O)c2c(nc(NCc3ccccc3)n2CC(=O)NCc2ccccc2)n(C)c1=O	-6.75%

Structure (SMILES)	inhibition
NC1=C(c2ccc(F)cc2)C(=O)CS1	-0.25%
O=C(C1CCC1)N1CCN(Cc2ccccc2)CC1	7.01%
CSc1nc2ncc(-c3ccsc3)c(N)n2n1	7.33%
O=C(COc1ncnc2c(Cl)cc(Cl)cc12)N1CCN(S(=O)(=O)c2ccccc2)CC1	5.95%
C1CCN(c2nc3nonc3nc2NCC2CCOCC2)CC1	7.54%
COc1ccc(S(=O)(=O)Nc2cc(Cl)ccc2OC)cc1	4.45%
CCOC(=O)Cc1csc(NC(=O)CC(C)(C)CC(=O)O)n1	-4.17%
Cc1ccn2c(Nc3ccc4c(c3)OCO4)c(-c3ccccn3)nc2c1	12.3%
Cc1cc(Cl)n2c(nc3ccccc32)c1C#N	-0.99%
Clc1ccc(-c2nc(-c3cc4cc(Cl)ccc4o3)cs2)cc1	2.11%
COCCCNc1nc2ccccc2[nH]c1=O	7.88%
Cc1ccc(-c2cc(C(=O)O)n[nH]2)o1	5.31%
Nc1nonc1C(=O)N/N=C/c1ccc(-c2cccc(C(=O)O)c2)o1	16.9%
CCCc1cc(=O)oc2c(C)c(O)c(CN3CCCCC3)cc12	-4.01%
O=C(NCc1cccs1)C1CCCN(S(=O)(=O)c2cccs2)C1 (stereo not drawn)	14.9%
S=c1[nH]c(-c2ccccc2)cn1/N=C/c1cccnc1	1.39%
COc1ccc(NS(=O)(=O)c2cc(NC(=O)c3ccccc3F)ccc2N2CCCC2)cc1	3.17%
O=C(/C=C/c1cccc([N+](=O)[O-])c1)NCc1ccc2c(c1)OCO2	6.01%
O=C(O)C1C2C=CC(C2)C1C(=O)NCc1ccccn1 (stereo not drawn)	-0.69%
Cc1ccc(C(=O)N2CCCC(c3ccc(Cl)cc3)=N2)cc1	-2.39%
C/C(=N\NC(=S)NC1CCCCC1)c1ccc(O)cc1	-1.69%
